Laboratory results taken from PubChem BioAssay (NCATS).
Values joined by “and” are separate entries in the source; they are usually repeats but may differ in a detail not shown here. Equal entries are not always repeated. Inconclusive results are not listed. Active and inactive are the calls of the source. The call rests on the fitted dose curve; in most records, active means well fitted cell-killing curve with a large enough effect; inconclusive means small, poorly fitted or top-dose-only effect, or effect the other way; inactive means no such curve, though single readings can be large or run the other way.

Assay: Viability qHTS for spleen associated tyrosine kinase inhibitor (SYKi) drug resistant MV4-11 cells (AID 1963824); further: nearly all actives have a fitted effect of over 35% in size
Conditions: SYKi-resistant MV4-11 viability, CellTiter-Glo, 72 h; series mostly up to 45 µM; viability, % of control: at the top concentration
Text: Department of Medicine, Hematology/Oncology
University Hospital Frankfurt, Germany.
Trials have shown promising clinical activity of the selective SYK inhibitor entospletinib in patients with high expressing HOXA9/MEIS1 acute leukemias. As the development of resistance mechanisms is a common problem in the use of targeted drugs, we performed a chemical library screen to identify drug sensitivities in SYK inhibitor resistant AML cells. […] Glucocorticoids are potent immunosuppressants which work in part by inhibiting the transcription of cytokine genes.
Described herein is a viability screen to look for activity in the SYK inhibitor drug resistant cell line against four NCATS compound libraries (MIPE 5.0, NPC, NPACT, and Kinase) totaling 11372 compounds. Active hits were reacquired for confirmation and further secondary assay testing.
SEQUENCE No. (e.g., 1, 2, 3, etc.); […] (e.g., Cells, Incubation, Reagent, etc.); VALUE; DESCRIPTION.
1; Media; 2uL; white, solid-bottom Corning assay plate.
2; Compounds; 23nL; Echo acoustic dispenser.
3; Cell; 5uL; 500 cells per well.
4: Incubation; 72hr; 37 C, 5% CO2, 95% humidity.
5; Reagent; 3uL; CellTiter-Glo reagent (Promega).
6; Incubation; 10min; room temperature.
7; Detection; Luminescence; ViewLux plate reader (PerkinElmer).
NOTES (numbers refer to Sequence numbers above
1. Quantitative high-throughput screening (qHTS) of small molecule compounds was conducted on drug resistant SYKi MV4-11 cell line.
2. Twenty-three nanoliter of small molecule compounds were added to each assay plates using the Echo acoustic dispenser (Beckman Coulter).
3. Cells were seeded into the assay plates at a final density of 500 cells in 5uL of media per well using the Multidrop Combi dispenser.
4. Plates were covered with stainless steel gasketed lids and incubated for 72 hours at standard cell culture conditions.
5. Viability was assessed by adding 3uL of CellTiter-Glo detection reagent (Promega).
6. Plates were covered with gasket lids and incubated for 10 minutes at room temperature.
7. Luminescence was measured on a ViewLux plate reader (PerkinElmer).
Potency means the concentration at half of the fitted maximal effect.

Row | Structure (SMILES) | viability, % of control | Potency
1 | CN(C)C(=O)Oc1ccc[n+](C)c1 | 85.4% (inactive) | 
2 | CCCOC(=O)c1ccccc1 | 53.7% (inactive) | 
3 | CC1=C(CO)C(=O)O[C@@H]([C@@H](C)[C@H]2CC[C@H]3[C@@H]4C[C@H]5O[C@]56[C@@H](O)C=CC(=O)[C@]6(C)[C@H]4CC[C@]23C)C1 |  | 317 nM (active) and 263 nM (active)
4 | CC(C)c1nn(-c2c(Cl)cccc2Cl)c2nc(Cc3ccc(OCCO)cc3)[nH]c(=O)c12 |  | 20.6 nM (active)
5 | CC(C)(C)c1cnc(CSc2cnc(NC(=O)C3CCNCC3)s2)o1 |  | 332 nM (active)
6 | CC[C@@]1(O)C[C@H](O[C@H]2C[C@H](N(C)C)[C@H](O[C@H]3C[C@H](O)[C@H](O[C@H]4CCC(=O)[C@H](C)O4)[C@H](C)O3)[C@H](C)O2)c2c(cc3c(c2O)C(=O)c2c(O)cccc2C3=O)[C@@H]1C(=O)OC |  | 1320 nM (active)
7 | C#Cc1cccc(Nc2ncnc3cc4c(cc23)OCCOCCOCCO4)c1 |  | 18600 nM (active)
8 | CNC(=O)c1cc(Oc2ccc(NC(=O)Nc3ccc(Cl)c(C(F)(F)F)c3)c(F)c2)ccn1 |  | 291 nM (active) and 590 nM (active)
9 | CCOC(=O)c1cc(=O)c2c(OCC(COc3cccc4oc(C(=O)OCC)cc(=O)c34)OC(=O)[C@@H](N)CCCCN)cccc2o1 | 90.1% (inactive) | 
10 | N=C(N)c1ccc(OCCCCCOc2ccc(C(=N)N)cc2)cc1 |  | 4.22 µM (active) and 1.66 µM (active)
11 | Cc1cnc(CNC(=O)c2c(=O)c3ccc(N4CCCN(C)CC4)nc3n3c2sc2ccccc23)cn1 |  | 1680 nM (active)
12 | CC1(C)CC(=O)C2=C(C1)NC(=S)NC2c1cccc(O)c1 (stereo not given) |  | 580 nM (active)
13 | C[C@@H]1COCCN1c1cc(=O)n2c(n1)N(Cc1cncc(Cl)c1)[C@H](C(F)(F)F)CC2 |  | 4110 nM (active)
14 | C/C=C/C=C/C=C/C(=O)O[C@@H]1C=C(CO)C(O)(C(=O)O)[C@@]2(C)CCCC(C)(C)[C@H]12 (stereo not given in full) | 56.1% [at 17.3 µM] (inactive) | 
15 | C=CCn1c(=O)n([C@@H]2O[C@H](CO)[C@@H](O)[C@H]2O)c2nc(N)[nH]c(=O)c21 | 87.9% (inactive) | 
16 | CN(c1ccccc1CNc1nc(Nc2ccc3c(c2)CC(=O)N3)ncc1C(F)(F)F)S(C)(=O)=O |  | 326 nM (active)
17 | c1ccc2c(-c3cnn4cc(-c5ccc(N6CCNCC6)cc5)cnc34)ccnc2c1 |  | 833 nM (active)
18 | C[C@H]1CC(=O)Nc2cccc(-c3cnn(C(C)(C)C)c3)c2N1 | 69.2% (inactive) | 
19 | CCC(=C/[C@H](C)C/C=C/C(C)=C/[C@@H](C)C(=O)[C@@H](C)[C@H](O)[C@@H](C)C/C(C)=C/C(=O)O)/C=C/[C@@H]1OC(=O)C=C[C@@H]1C |  | 2.1 nM (active)
20 | Cc1c(C(=O)NN2CCCCC2)nn(-c2ccc(Cl)cc2Cl)c1-c1ccc(Cl)cc1 |  | 23700 nM (active)

Row | Structure (SMILES) | viability, % of control | Potency
21 | C[C@@H]1C[C@@H]2O[C@H]2/C=C\C=C\C(=O)Cc2c(Cl)c(O)cc(O)c2C(=O)O1 |  | 64 nM (active)
22 | CC(=O)OCC1OC(O[C@H]2CC[C@]34C[C@]35CC(O)[C@]3(C)[C@@H]([C@H](C)CC/C=C(\C)C(=O)O)C(O)C[C@@]3(C)C5CC[C@H]4C2(C)C)C(O)C(O)C1OC1OCC(O)C(O)C1O (stereo not given in full) | 79.7% [at 9.25 µM] (inactive) | 
23 | CN(C)C/C=C/C(=O)Nc1cc2c(Nc3ccc(F)c(Cl)c3)ncnc2cc1OC1CCOC1 (stereo not given) |  | 1300 nM (active)
24 | COc1cc([C@@H]2c3cc4c(cc3[C@@H](O[C@@H]3O[C@@H]5CO[C@@H](c6cccs6)O[C@H]5[C@H](O)[C@H]3O)[C@H]3COC(=O)[C@H]23)OCO4)cc(OC)c1O |  | 74.2 nM (active)
25 | Cc1nccn1CC1CCc2c(c3ccccc3n2C)C1=O (stereo not given) |  | inactive
26 | O=C1NC(=O)C(c2cnc3ccccn23)=C1c1cn2c3c(cccc13)CN(C(=O)N1CCOCC1)CC2 |  | 92 nM (active)
27 | NC(=O)C1(N2CCCCC2)CCN(CCCN2c3ccccc3CCc3ccc(Cl)cc32)CC1 |  | 8410 nM (active)
28 | O=c1c(O)c(-c2ccc(O)cc2O)oc2cc(O)cc(O)c12 | 82.3% (inactive) | 
29 | CN(C)/C(N)=N/C(=N)N |  | inactive
30 | CS(=O)(=O)N1CCN(Cc2cc3nc(-c4cccc5[nH]ncc45)nc(N4CCOCC4)c3s2)CC1 |  | 461 nM (active) and 2.09 µM (active)
31 | Cc1cccc(C)c1NC(=O)CN(CC(=O)O)CC(=O)O | 67.4% (inactive) | 
32 | C=CC1(C)CC(OC(=O)/C(C)=C\COC(C)=O)C(C(=C)C(=O)O)C(O)C1C(=C)CO (stereo not given) | 86.1% [at 17.3 µM] (inactive) | 
33 | C=C1C(=O)O[C@@H]2[C@H]1CC(=O)[C@H](C)[C@@](O)(C(=O)/C=C/C)[C@H]2OC(=O)C(C)CC (stereo not given in full) |  | 508 nM (active)
34 | CC(C)n1cc(-c2ccc(Oc3ccccc3)cc2)c2c(N)ncnc21 |  | 206 nM (active)
35 | NC(=O)NC(=O)Cc1ccccc1 | 79.2% (inactive) | 
36 | COc1ccc(/C=C/C(=O)O[C@@H]2[C@@H](OC(C)=O)[C@@H](OC(C)=O)[C@H](O[C@H]3[C@@H]4C=CO[C@@H](O[C@@H]5O[C@H](CO)[C@@H](O)[C@H](O)[C@H]5O)[C@@H]4[C@@]4(CO)O[C@@H]34)O[C@H]2C)cc1 | 104% [at 17.3 µM] (inactive) | 
37 | O=C(c1ccc(Nc2nccc(-c3cc4ccccc4s3)n2)cc1)N1CCC(N2CCCC2)CC1 |  | 1.64 µM (active) and 731 nM (active)
38 | CN(C)c1ccc2cc(C(=O)N[C@@H](CCCN=C(N)CCl)C(=O)NCc3ccccc3)ccc2c1 |  | 4680 nM (active)
39 | COC(=O)C1=CO[C@@H](O[C@@H]2O[C@H](CO[C@@H]3O[C@H](COC(=O)/C=C/c4cc(OC)c(O)c(OC)c4)[C@@H](O)[C@H](O)[C@H]3O)[C@@H](O)[C@H](O)[C@H]2O)[C@@H]2C(CO)=CC[C@H]12 | 85.5% [at 17.3 µM] (inactive) | 
40 | CC(=O)c1ccc(O[C@@H]2O[C@H](CO[C@@H]3OC[C@@H](O)[C@H](O)[C@H]3O)[C@@H](O)[C@H](O)[C@H]2O)cc1 | 102% [at 17.3 µM] (inactive) | 
